Test in all cases: glycan array binding signal (z-score within array); higher = stronger binding
Settings in all cases: glycan notation: IUPAC condensed, linker removed

The target in assay [1] is GlcNAc(b1-3)Gal(b1-4)GlcNAc(b1-2)Man(a1-3)[GlcNAc(b1-3)Gal(b1-4)GlcNAc(b1-2)Man(a1-6)]Man(b1-4)GlcNAc(b1-4)GlcNAc. The method, boiled down:
(§1)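 The Consortium for Functional Glycomics database supplied 3228 glycan arrays, of which those lacking an available protein sequence were dropped. The binding signal, a within-array Z-score, was averaged across arrays of the same protein sequence and across linkers. Negative scores can be read as non-binding.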

The target of assay [2] is GlcNAc(b1-3)Gal(b1-4)GlcNAc(b1-3)Gal(b1-4)GlcNAc(b1-3)GalNAc. The gist of the method: as §1
Assay [3] has as its target GlcNAc(b1-6)Gal(b1-4)GlcNAc. The method, boiled down: as §1
Assay [4] addresses Man(a1-2)Man(a1-2)Man(a1-3)Man. The gist of the method:
as §1

Assay [5] deals with Man(a1-3)[Man(a1-6)]Man(b1-4)GlcNAc(b1-4)[Fuc(a1-6)]GlcNAc. The gist of the method: as §1
In assay [6] the target is Neu5Ac(a2-3)Gal(b1-4)GlcNAc(b1-2)[Neu5Ac(a2-3)Gal(b1-4)GlcNAc(b1-6)]Man(a1-6)[Neu5Ac(a2-3)Gal(b1-4)GlcNAc(b1-2)Man(a1-3)][GlcNAc(b1-4)]Man(b1-4)GlcNAc(b1-4)GlcNAc. The gist of the method: as §1
The target of assay [7] is Neu5Ac(a2-3)Gal(b1-4)GlcNAc(b1-3)Gal(b1-4)GlcNAc. The gist of the method:
as §1

Assay [8] concerns the target Neu5Ac(a2-3)Gal(b1-4)GlcNAc(b1-3)Gal(b1-4)GlcNAc(b1-3)[Neu5Ac(a2-3)Gal(b1-4)GlcNAc(b1-3)Gal(b1-4)GlcNAc(b1-6)]GalNAc. The method, boiled down: as §1
Assay [9] has as its target Neu5Ac(a2-3)Gal(b1-4)[Fuc(a1-3)]GlcNAc(b1-3)GalNAc. The method, boiled down:
as §1

Assay [10] concerns the target Neu5Ac(a2-3)Gal(b1-4)[Fuc(a1-3)]GlcNAc(b1-6)[Gal(b1-3)]GalNAc. The method, boiled down: as §1
For assay [11], the target named is Neu5Ac(a2-3)GalNAc. The method, boiled down:
as §1

For assay [12], the target named is Neu5Ac(a2-6)Gal(b1-4)GlcNAc(b1-2)Man(a1-3)[GlcNAc(b1-4)][Neu5Ac(a2-6)Gal(b1-4)GlcNAc(b1-2)Man(a1-6)]Man(b1-4)GlcNAc(b1-4)GlcNAc. The gist of the method:
as §1

For assay [13], the target named is Neu5Ac(a2-6)Gal(b1-4)GlcNAc(b1-2)Man(a1-6)Man(b1-4)GlcNAc(b1-4)GlcNAc. The gist of the method: as §1
Assay [14] has as its target Neu5Ac(a2-6)Gal(b1-4)GlcNAc(b1-3)GalNAc. The method, boiled down: as §1
Assay [15] concerns the target Neu5Gc(a2-3)Gal(b1-4)GlcNAc(b1-3)Gal(b1-4)GlcNAc(b1-2)Man(a1-3)[Neu5Gc(a2-3)Gal(b1-4)GlcNAc(b1-3)Gal(b1-4)GlcNAc(b1-2)Man(a1-6)]Man(b1-4)GlcNAc(b1-4)GlcNAc. The gist of the method: as §1

Only a selection was taken, and the strongest signals are over-represented in it overall.

B1: SRA-1 (Homo sapiens), P21757 (protein)
chain: MEQWDHFHNQQEDTDSCSESVKFDARSMTALLPPNPKNSPSLQEKLKSFKAALIALYLLVFAVLIPLIGIVAAQLLKWETKNCSVSSTNANDITQSLTGKGNDSEEEMRFQEVFMEHMSNMEKRIQHILDMEANLMDTEHFQNFSMTTDQRFNDILLQLSTLFSSVQGHGNAIDEISKSLISLNTTLLDLQLNIENLNGKIQENTFKQQEEISKLEERVYNVSAEIMAMKEEQVHLEQEIKGEVKVLNNITNDLRLKDWEHSQTLRNITLIQGPPGPPGEKGDRGPTGESGPRGFPGPIGPPGLKGDRGAIGFPGSRGLPGYAGRPGNSGPKGQKGEKGSGNTLTPFTKVRLVGGSGPHEGRVEILHSGQWGTICDDRWEVRVGQVVCRSLGYPGVQAVHKAAHFGQGTGPIWLNEVFCFGRESSIEECKIRQWGTRACSHSEDAGVTCTL
In the case of B1, the “glycan array binding signal (z-score)” value is -0.204 in assay [1]; 0.215 in assay [2]; 0.773 in assay [3]; -0.235 in assay [4]; -0.293 in assay [5]; -0.583 in assay [6]. Moreover, the “glycan array binding signal (z-score)” value in assay [7] is 0.027; in assay [8], 0.253; in [9], 1.05; in assay [10], 1.18; in [11], -0.364; in assay [12], -0.341. The “glycan array binding signal (z-score)” value is 0.243 in [13], -0.285 in assay [14] and 0.684 in assay [15].

For the origin of these results see the supplement of paper PMC8728848.
